This is an account of results in ChEMBL document CHEMBL1961873, “Compounds: GSK PKIS; Assays: Nanosyn kinase panel” (2012).

Molecules are shown by their SMILES.

In assay [1] the target is Protein kinase C gamma type (Homo sapiens) (UniProt P05129). Particulars: at 1 µM.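 Note: each value is an averaged percent inhibition of the enzyme.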
In assay [2] the target is T1, Protein kinase C iota type (Homo sapiens) (UniProt P41743).
T1 sequence (whole entry): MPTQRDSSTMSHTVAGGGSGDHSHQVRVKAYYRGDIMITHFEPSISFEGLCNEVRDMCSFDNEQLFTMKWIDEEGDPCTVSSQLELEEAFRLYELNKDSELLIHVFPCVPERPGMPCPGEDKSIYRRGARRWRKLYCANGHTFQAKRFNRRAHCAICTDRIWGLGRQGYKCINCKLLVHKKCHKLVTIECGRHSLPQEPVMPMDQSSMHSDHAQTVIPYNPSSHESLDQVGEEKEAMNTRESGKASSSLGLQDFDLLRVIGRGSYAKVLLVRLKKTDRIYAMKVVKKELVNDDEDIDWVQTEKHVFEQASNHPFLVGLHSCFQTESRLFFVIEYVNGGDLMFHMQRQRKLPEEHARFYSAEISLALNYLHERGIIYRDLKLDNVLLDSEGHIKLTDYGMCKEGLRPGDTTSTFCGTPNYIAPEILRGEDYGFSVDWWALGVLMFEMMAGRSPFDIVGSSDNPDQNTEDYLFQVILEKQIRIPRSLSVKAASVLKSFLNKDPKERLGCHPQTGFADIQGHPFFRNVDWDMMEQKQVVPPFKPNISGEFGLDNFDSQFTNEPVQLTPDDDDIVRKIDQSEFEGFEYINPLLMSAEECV
Particulars: at 0.1 µM.

Assay [3] concerns the target T1, Protein kinase C iota type (Homo sapiens). Particulars: at 1 µM.
Assay [4] addresses Protein kinase C theta type (Homo sapiens) (UniProt Q04759). Particulars: at 0.1 µM.
For assay [5] the target is unchanged. Particulars: at 1 µM.
For assay [6], the target named is Protein kinase C beta type (Homo sapiens) (UniProt P05771). Particulars: at 0.1 µM.
Assay [7] shares this target. Particulars: at 1 µM.
For assay [8], the target named is T2, Serine/threonine-protein kinase D1 (Homo sapiens) (UniProt Q15139).
T2 sequence (whole entry): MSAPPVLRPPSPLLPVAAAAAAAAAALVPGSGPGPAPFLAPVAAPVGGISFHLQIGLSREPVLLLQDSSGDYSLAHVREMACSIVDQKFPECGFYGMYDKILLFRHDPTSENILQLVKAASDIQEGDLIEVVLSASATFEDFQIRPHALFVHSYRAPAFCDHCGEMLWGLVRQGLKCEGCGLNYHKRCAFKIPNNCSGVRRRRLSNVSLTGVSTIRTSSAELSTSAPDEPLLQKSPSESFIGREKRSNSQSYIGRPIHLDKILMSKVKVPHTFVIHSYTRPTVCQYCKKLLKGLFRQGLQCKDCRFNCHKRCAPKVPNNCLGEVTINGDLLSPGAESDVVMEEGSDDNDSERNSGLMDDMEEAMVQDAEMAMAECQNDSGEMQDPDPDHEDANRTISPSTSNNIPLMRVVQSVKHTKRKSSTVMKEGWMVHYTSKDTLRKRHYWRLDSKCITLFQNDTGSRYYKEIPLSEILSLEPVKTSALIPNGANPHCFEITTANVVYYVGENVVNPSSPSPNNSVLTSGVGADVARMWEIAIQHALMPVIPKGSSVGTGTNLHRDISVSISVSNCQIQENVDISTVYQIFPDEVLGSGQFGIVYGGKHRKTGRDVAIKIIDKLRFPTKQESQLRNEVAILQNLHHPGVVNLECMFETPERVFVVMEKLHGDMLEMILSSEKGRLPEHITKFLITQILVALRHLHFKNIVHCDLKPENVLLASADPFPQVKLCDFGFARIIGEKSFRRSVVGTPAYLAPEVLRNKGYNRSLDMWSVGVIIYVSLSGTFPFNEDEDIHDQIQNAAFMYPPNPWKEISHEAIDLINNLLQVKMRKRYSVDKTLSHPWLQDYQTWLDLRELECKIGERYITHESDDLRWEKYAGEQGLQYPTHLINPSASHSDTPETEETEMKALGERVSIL
Particulars: at 0.1 µM.

The target in assay [9] is T2, Serine/threonine-protein kinase D1 (Homo sapiens). To be noted: at 1 µM.
The target of assay [10] is T3, Serine/threonine-protein kinase D2 (Homo sapiens) (UniProt Q9BZL6).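 Note: reported percent inhibition values are means, part of the GSK PKIS kinase panel screen.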
T3 sequence (whole entry): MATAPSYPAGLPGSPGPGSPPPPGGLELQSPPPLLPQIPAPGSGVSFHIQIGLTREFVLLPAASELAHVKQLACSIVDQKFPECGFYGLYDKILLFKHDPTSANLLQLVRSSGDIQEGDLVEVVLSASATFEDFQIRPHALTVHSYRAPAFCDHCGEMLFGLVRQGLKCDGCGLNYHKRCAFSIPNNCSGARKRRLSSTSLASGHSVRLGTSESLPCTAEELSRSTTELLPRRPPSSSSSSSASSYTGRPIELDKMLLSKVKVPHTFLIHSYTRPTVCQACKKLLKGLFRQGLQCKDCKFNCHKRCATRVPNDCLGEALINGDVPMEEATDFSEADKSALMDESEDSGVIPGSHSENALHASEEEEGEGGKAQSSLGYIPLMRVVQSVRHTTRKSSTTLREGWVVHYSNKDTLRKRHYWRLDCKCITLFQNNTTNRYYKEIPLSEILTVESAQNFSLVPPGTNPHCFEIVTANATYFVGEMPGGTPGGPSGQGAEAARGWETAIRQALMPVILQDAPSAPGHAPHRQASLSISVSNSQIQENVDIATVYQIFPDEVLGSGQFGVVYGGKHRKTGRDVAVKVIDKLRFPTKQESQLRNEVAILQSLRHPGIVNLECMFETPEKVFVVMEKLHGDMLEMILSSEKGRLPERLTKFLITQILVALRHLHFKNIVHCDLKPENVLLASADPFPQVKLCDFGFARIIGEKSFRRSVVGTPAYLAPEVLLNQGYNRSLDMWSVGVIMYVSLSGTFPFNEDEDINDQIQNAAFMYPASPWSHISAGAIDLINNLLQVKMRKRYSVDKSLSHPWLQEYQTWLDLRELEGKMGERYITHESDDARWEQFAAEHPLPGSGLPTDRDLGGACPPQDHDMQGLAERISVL
Particulars: at 0.1 µM.

Protein kinase C theta type (Homo sapiens), sequence (Q04759 whole entry, looked up): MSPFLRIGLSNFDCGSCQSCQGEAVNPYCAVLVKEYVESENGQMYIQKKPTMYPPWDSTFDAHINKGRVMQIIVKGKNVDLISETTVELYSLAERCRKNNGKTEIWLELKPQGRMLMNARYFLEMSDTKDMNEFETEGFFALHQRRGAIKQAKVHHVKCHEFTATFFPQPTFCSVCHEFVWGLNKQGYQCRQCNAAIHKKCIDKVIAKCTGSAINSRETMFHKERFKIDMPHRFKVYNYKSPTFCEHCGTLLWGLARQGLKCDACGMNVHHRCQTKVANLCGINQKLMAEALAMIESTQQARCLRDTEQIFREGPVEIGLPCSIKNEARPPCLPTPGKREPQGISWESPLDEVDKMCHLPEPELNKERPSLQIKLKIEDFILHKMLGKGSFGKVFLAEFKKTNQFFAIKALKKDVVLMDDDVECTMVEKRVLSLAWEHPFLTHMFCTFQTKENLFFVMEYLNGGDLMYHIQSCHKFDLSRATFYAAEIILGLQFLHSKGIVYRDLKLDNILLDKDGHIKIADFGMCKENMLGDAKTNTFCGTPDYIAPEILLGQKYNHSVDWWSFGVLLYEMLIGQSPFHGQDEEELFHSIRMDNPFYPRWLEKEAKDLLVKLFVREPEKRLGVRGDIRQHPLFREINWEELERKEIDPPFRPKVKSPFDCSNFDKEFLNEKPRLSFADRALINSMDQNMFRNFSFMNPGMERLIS
Protein kinase C beta type (Homo sapiens), sequence (P05771 2-671 limits assumed): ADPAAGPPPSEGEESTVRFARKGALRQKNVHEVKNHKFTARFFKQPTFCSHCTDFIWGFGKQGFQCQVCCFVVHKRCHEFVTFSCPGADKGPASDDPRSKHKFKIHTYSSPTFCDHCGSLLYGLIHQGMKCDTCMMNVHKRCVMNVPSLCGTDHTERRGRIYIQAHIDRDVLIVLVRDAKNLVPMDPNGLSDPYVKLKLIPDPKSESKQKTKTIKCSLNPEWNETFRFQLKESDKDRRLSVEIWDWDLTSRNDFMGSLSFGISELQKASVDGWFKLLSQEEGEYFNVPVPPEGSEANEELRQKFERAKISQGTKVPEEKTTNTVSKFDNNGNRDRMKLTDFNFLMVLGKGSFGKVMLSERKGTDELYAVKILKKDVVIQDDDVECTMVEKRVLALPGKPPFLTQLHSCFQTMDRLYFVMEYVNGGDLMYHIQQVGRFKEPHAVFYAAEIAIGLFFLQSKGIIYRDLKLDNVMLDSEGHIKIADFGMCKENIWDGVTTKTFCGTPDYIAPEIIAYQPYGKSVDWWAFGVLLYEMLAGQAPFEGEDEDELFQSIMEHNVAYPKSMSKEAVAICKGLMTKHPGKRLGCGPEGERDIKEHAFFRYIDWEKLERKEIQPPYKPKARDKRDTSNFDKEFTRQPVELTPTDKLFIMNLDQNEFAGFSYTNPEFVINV

What is called inhibition is the change of the read-out against control, counted positive when it falls. As for `O=C(Nc1n[nH]c2nnc(-c3cccnc3)cc12)C1CC1`, the inhibition was 2.11% in assay [1]; -0.5% in assay [2]; -0.56% in [3]; -0.08% in assay [4]; 0.79% in assay [5]; 0.49% in assay [6]. Also, the inhibition is 3.21% in assay [7], -0.5% in [8], 0.81% in assay [9] and -1.06% in assay [10].

Take `NC(=O)c1ccc2c(-c3ccnc(NCCCO)n3)c(-c3ccc(F)cc3)nn2c1`: the inhibition in assay [1] was 7.09%; in [2] it was 1.98%; in assay [3], 3.92%; in assay [4], 2.7%; in [5], 2.63%; in [6], 4.8%. Besides, the inhibition in [7] was determined as 24.3%; in [8], 6.13%; in assay [9], 25.5%; in [10], 7.41%.

For `NS(=O)(=O)c1ccc(N/N=C2\C(=O)Nc3ccc(C(=O)NCc4ccncc4)cc32)cc1`, the inhibition is 6.61% in [1]; -9.87% in assay [2]; 1.34% in assay [3]; 3.98% in assay [4]; 8.38% in assay [5]; 1.7% in assay [6]. The inhibition was 4.09% in [7], 3.88% in assay [8], 24.4% in assay [9] and 6.54% in [10].

In the case of `CCS(=O)(=O)c1ccc(OC)c(Nc2ncc(-c3cccc(F)c3)o2)c1`, the inhibition is 5.39% in [1]; 2.05% in assay [2]; 3.04% in assay [3]; 2.72% in assay [4]; 4.21% in assay [5]; 1.9% in assay [6]. Also, the inhibition was 4.01% in assay [7], 4.25% in [8], 5.42% in assay [9] and 3.92% in [10].

`CS(=O)(=O)Nc1ccc(-c2cc(-c3ccccc3)cc(C(N)=O)c2N)cc1`: the inhibition in [1] amounted to 1.39%; in assay [2], 1.17%; in assay [3] it was 1.73%; in assay [4] it was 0.69%; in [5], 0.71%; in [6], 0.99%. Also, the inhibition was 1.98% in assay [7], 1.67% in [8], 1.98% in assay [9] and 0.22% in [10].

Turning to `CS(=O)(=O)CCNCc1ccoc1-c1ccc2ncnc(Nc3ccc(OCc4ccccc4)cc3)c2c1`, the inhibition in [1] is 0.87%; in [2], 0.27%; in assay [3], -1.03%; in assay [4] it was -0.2%; in [5] it was 0.08%; in assay [6] it was -0.23%. The inhibition in assay [7] was 0.72%; in [8], 1.6%; in assay [9], 2.33%; in assay [10], 1.46%.

`Cc1cc(O)cc(C)c1/C=C/c1cncc(C(=O)OC(C)(C)C)c1`: the inhibition in assay [1] was found to be 2.62%; in [2], 2.97%; in [3], 0.22%; in [4] it was 1.48%; in assay [5], 1.91%; in assay [6], 1.37%. Further, the inhibition was 1.05% in [7], 2.14% in assay [8], 2.96% in assay [9] and 1.79% in [10].

Turning to `COc1cccc(-n2ncc3c(N/N=C/c4ccc(C(=O)NCCN(C)C)cc4)ncnc32)c1`, the inhibition turned out to be 4.05% in [1]; 2.38% in assay [2]; 10.3% in assay [3]; 1.61% in assay [4]; 1.46% in assay [5]; 1.88% in assay [6]. The inhibition in assay [7] is 17.7%; in assay [8] it was 2.09%; in assay [9] it was 7.26%; in assay [10] it was 2.5%.

For the molecule `CC1(C)CC(n2cnc(-c3ccc(F)cc3)c2-c2ccnc(N)n2)CC(C)(C)N1`, the inhibition came to 1.2% in [1]; 0.48% in [2]; 0.2% in [3]; 0.49% in assay [4]; 1.27% in assay [5]; 1.08% in assay [6]. Also, the inhibition in [7] was 4.59%; in assay [8], 0.74%; in [9] it was 3.49%; in [10], 1.47%.

Turning to `NS(=O)(=O)c1ccc(N/N=C2\C(=O)Nc3cccc(CCc4ccncc4)c32)cc1`, the inhibition was -0.16% in assay [1]; 0.18% in assay [2]; 1.06% in assay [3]; 0.33% in [4]; -0.34% in assay [5]; -0.03% in [6]. The inhibition worked out at 0.05% in assay [7], 1.18% in [8], 1.94% in assay [9] and 0.05% in [10].
